Consider 13 compounds from PubChem BioAssay.

A number with no mark means an inactive call. The source made the active and inactive calls.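 Rule for the calls: active = thallium flux through the channel raised or lowered by more than 3 SD from vehicle-only wells, actives on both sides; inactive = the rest.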

Common to all, as to experiment: modulators of BK channel variants, profiling panel, selectivity assay, cell-based, U2OS BacMam, thallium flux, beta subunits (AID 1259406);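 note: initial slope of Thallos dye fluorescence rise after thallium is added; log ratio against the mean of 0.3% DMSO vehicle wells on the same plate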
The subject of one assay is F380Y. To be noted: at 30 µM.
A further assay concerns F380Y/beta1. The settings on record: at 30 µM.
The subject of another assay is F380Y/beta2Delta. The settings on record: at 30 µM.
The next assay relates to F380Y/beta4. The settings on record: at 30 µM.
Assay [1] has as its target Calcium-activated potassium channel subunit alpha-1 (Homo sapiens) + Leucine-rich repeat-containing protein 26 (Homo sapiens) (UniProt Q12791+Q2I0M4). To be noted: F380Y/Slo1WT/gamma1, at 30 µM.
A further assay concerns R275C. The settings on record: at 30 µM.
Another assay deals with R275C/beta1. The settings on record: at 30 µM.
For another assay, the system named is R275C/beta2Delta. To be noted: at 30 µM.
A further assay deals with R275C/beta4. To be noted: at 30 µM.
Another assay concerns R275C/Slo1WT/beta2. To be noted: at 30 µM.

Sequence of Calcium-activated potassium channel subunit alpha-1 (Homo sapiens) + Leucine-rich repeat-containing protein 26 (Homo sapiens) (Q2I0M4 whole entry, looked up, one chain of several): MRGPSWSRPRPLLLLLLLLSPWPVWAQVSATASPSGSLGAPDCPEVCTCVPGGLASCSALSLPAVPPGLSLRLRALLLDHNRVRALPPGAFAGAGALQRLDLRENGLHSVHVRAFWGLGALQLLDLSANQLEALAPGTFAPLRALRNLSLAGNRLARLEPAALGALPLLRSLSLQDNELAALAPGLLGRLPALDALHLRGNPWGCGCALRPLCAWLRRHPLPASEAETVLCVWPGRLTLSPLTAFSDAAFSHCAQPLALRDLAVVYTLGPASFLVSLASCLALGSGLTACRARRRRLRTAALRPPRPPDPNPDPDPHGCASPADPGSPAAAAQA

Take `CC(=O)C(=CN(C)C)Sc1ccc(Cl)cc1`: the log fold change Tl+ flux with F380Y was 0.0299; with F380Y/beta1 it was -0.000152; in the assay on F380Y/beta2Delta it was 0.00502; in the assay with F380Y/beta4, 0.000556; in assay [1] it was 0.0115; in the assay on R275C, 0.0269. For the same compound, the log fold change Tl+ flux was 0.0366 in the assay with R275C/beta1, 0.0244 in the assay with R275C/beta2Delta, 0.0484 in the assay on R275C/beta4 and -0.0118 with R275C/Slo1WT/beta2.
Regarding `CN(NC(=O)c1ccc(Cl)s1)c1cnn(-c2cc(Cl)cc(Cl)c2)c(=O)c1Cl`, the log fold change Tl+ flux is 0.0366 in the assay with F380Y; -0.0161 with F380Y/beta1; 0.019 in the assay with F380Y/beta2Delta; 0.00909 with F380Y/beta4; -0.0561 in [1]; -0.0148 in the assay on R275C. Further, the log fold change Tl+ flux in the assay on R275C/beta1 is 0.00182; in the assay with R275C/beta2Delta, 0.046; with R275C/beta4, -0.0313; with R275C/Slo1WT/beta2, -0.00119.
On to `O=C(CN1c2ccccc2Sc2ccccc21)NN=Cc1ccco1`, for which the log fold change Tl+ flux is 0.028 with F380Y; 0.0239 with F380Y/beta1; -0.0113 in the assay with F380Y/beta2Delta; -0.113 (active) with F380Y/beta4; 0.0102 in assay [1]; -0.00994 with R275C. Besides, the log fold change Tl+ flux was 0.0301 in the assay with R275C/beta1, -0.0092 with R275C/beta2Delta, 0.0737 with R275C/beta4 and 0.032 in the assay on R275C/Slo1WT/beta2.
Take `Cc1[nH]n(-c2c(Cl)cc(C(F)(F)F)cc2Cl)c(=O)c1N=Nc1ccccc1`: the log fold change Tl+ flux with F380Y was 0.0138; in the assay on F380Y/beta1 it was 0.00301; in the assay on F380Y/beta2Delta, 0.00886; in the assay with F380Y/beta4 it was 0.0101; in [1] it was -0.0146; in the assay on R275C it was -0.0246. Also, the log fold change Tl+ flux was 0.00755 in the assay on R275C/beta1, 0.0171 in the assay on R275C/beta2Delta, -0.0209 with R275C/beta4 and -0.029 with R275C/Slo1WT/beta2.
As for `CSC(NCc1cccnc1)=C(C#N)S(=O)(=O)c1ccc(Cl)cc1`, the log fold change Tl+ flux with F380Y is 0.0268; in the assay on F380Y/beta1 it was 0.0532; with F380Y/beta2Delta it was 0.0758; with F380Y/beta4 it was 0.000772; in assay [1], 0.0179; in the assay with R275C, 0.0549. For the same compound, the log fold change Tl+ flux with R275C/beta1 was 0.0793; in the assay on R275C/beta2Delta, 0.0872 (active); in the assay with R275C/beta4, 0.0736; with R275C/Slo1WT/beta2, 0.0289.
Consider `Cc1cc(-c2nn(C)c(=O)c3ccccc23)cc(C)c1O`, for which the log fold change Tl+ flux with F380Y was 0.00104; in the assay with F380Y/beta1, 0.0146; in the assay on F380Y/beta2Delta, 0.00813; with F380Y/beta4, -0.0513; in assay [1], -0.0365; in the assay with R275C, 0.0132. For the same compound, the log fold change Tl+ flux in the assay on R275C/beta1 was 0.0233; in the assay on R275C/beta2Delta, -0.0115; with R275C/beta4, 0.0138; in the assay with R275C/Slo1WT/beta2, -0.0205.
Take `CSc1n[nH]c(N)c1S(=O)(=O)C(C)C`: the log fold change Tl+ flux in the assay on F380Y was 0.0369; in the assay with F380Y/beta1 it was 0.0175; with F380Y/beta2Delta, 0.0116; with F380Y/beta4, -0.00921; in assay [1], 0.0306; with R275C it was -0.018. Moreover, the log fold change Tl+ flux in the assay on R275C/beta1 is 0.0133; with R275C/beta2Delta, -0.00282; with R275C/beta4, 0.0217; in the assay on R275C/Slo1WT/beta2, 0.0141.
For `O=C1NC2CC2N1C(=O)OCc1ccccc1` (stereo not given), the log fold change Tl+ flux in the assay with F380Y was 0.0285; in the assay with F380Y/beta1 it was -0.00537; in the assay with F380Y/beta2Delta, 0.0281; with F380Y/beta4 it was 0.054; in [1], -0.0415; in the assay with R275C it was 0.00866. The log fold change Tl+ flux with R275C/beta1 is 0.00489; with R275C/beta2Delta, 0.0219; in the assay on R275C/beta4 it was -0.029; with R275C/Slo1WT/beta2, -0.0313.
For the compound `O=S(=O)(c1ccc(N2CCOCC2)nc1)N1CCN(c2c(Cl)cncc2Cl)CC1`, the log fold change Tl+ flux was 0.0448 in the assay on F380Y; -0.00781 in the assay on F380Y/beta1; 0.0236 in the assay with F380Y/beta2Delta; -0.00865 with F380Y/beta4; -0.039 in [1]; 0.00433 in the assay with R275C. For the same compound, the log fold change Tl+ flux with R275C/beta1 is 0.0279; with R275C/beta2Delta, 0.0194; with R275C/beta4 it was -0.0287; in the assay with R275C/Slo1WT/beta2, 0.00545.
On to `CCOC(=O)CSc1nnc(OCC)n1-c1ccccc1`, for which the log fold change Tl+ flux was -0.0276 in the assay on F380Y; -0.00436 in the assay on F380Y/beta1; 0.0123 in the assay with F380Y/beta2Delta; -0.00338 with F380Y/beta4; 0.0529 in assay [1]; -0.0234 in the assay on R275C. The log fold change Tl+ flux was 0.0181 with R275C/beta1, -0.0101 in the assay on R275C/beta2Delta, -0.0109 in the assay with R275C/beta4 and 0.0084 in the assay with R275C/Slo1WT/beta2.
In the case of `O=C1CSC(=S)N1N=Cc1cccnc1`, the log fold change Tl+ flux is 0.0409 in the assay with F380Y; 0.00585 with F380Y/beta1; 0.0225 with F380Y/beta2Delta; 0.0146 in the assay with F380Y/beta4; 0.0179 in assay [1]; 0.0256 in the assay with R275C. The log fold change Tl+ flux is -0.0433 in the assay on R275C/beta1, 0.0173 in the assay with R275C/beta2Delta, 0.00843 in the assay with R275C/beta4 and -0.022 with R275C/Slo1WT/beta2.
As for `O=S(=O)(c1ccc(-c2cc(C(F)(F)F)on2)s1)N1CCc2c([nH]c3ccc(F)cc23)C1`, the log fold change Tl+ flux is 0.0233 in the assay with F380Y; 0.0471 in the assay on F380Y/beta1; 0.0355 in the assay on F380Y/beta2Delta; 0.0473 in the assay on F380Y/beta4; 0.0308 in assay [1]; 0.0283 in the assay with R275C. For the same compound, the log fold change Tl+ flux in the assay on R275C/beta1 is -0.0189; in the assay with R275C/beta2Delta, 0.0168; in the assay on R275C/beta4 it was -0.00429; in the assay on R275C/Slo1WT/beta2, 0.00527.
For the compound `COc1ccc(Cl)cc1N1C(=O)C=C(c2ccccc2)C1=O`, the log fold change Tl+ flux in the assay on F380Y was 0.0164; in the assay on F380Y/beta1 it was 0.00407; in the assay with F380Y/beta2Delta, -0.00673; with F380Y/beta4 it was -0.00456; in [1], 0.00342; in the assay with R275C it was -0.0171. Further, the log fold change Tl+ flux was 0.056 in the assay with R275C/beta1, 0.00976 in the assay with R275C/beta2Delta, 0.0143 in the assay on R275C/beta4 and -0.0335 in the assay on R275C/Slo1WT/beta2.
